Reference: PubChem BioAssay (Tox21)
Records with an inconclusive call do not appear. Activity calls are given as the source filed them. Unless noted, calls come from the whole dose curve; as a rule, active = well fitted curve in the direction sought with a large enough effect in the repeat runs; inconclusive = weak or mixed curves; inactive = flat fitted curve, though single readings scatter.

Tests used:
[1] = qHTS assay to test for compound auto fluorescence at 535 nm (green) in HEK293 cells (AID 720680)
[2] = qHTS assay to test for compound auto fluorescence at 460 nm (blue) in HEK293 cell free culture (AID 720681)
How it was run: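 Test compounds were pinned into cell-free culture medium (DMEM with 10% FBS) and fluorescence was read directly at Ex/Em 405/460 nm. Signals were expressed as fluorescence equivalents of triamterene, with DMSO vehicle as control.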

[3] = qHTS assay to test for compound auto fluorescence at 535 nm (green) in HEK293 cell free culture (AID 720682)
How it was run: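 Each library compound, or DMSO control, is added by pintool to medium alone, comprising DMEM and 10% FBS. Emission at 535 nm following 485 nm excitation is quantified against fluorescein.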

[4] = qHTS assay to test for compound auto fluorescence at 590 nm (red) in HEK293 cell free culture (AID 720683)
How it was run: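 Tox21 10K library compounds were pinned into cell-free DMEM with 10% FBS and fluorescence was read at excitation 540 nm. Activity is expressed as Rose Bengal sodium equivalency.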

[5] = qHTS assay to test for compound auto fluorescence at 590 nm (red) in HepG2 cell free culture (AID 720684)
How it was run: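 Measured in medium alone (MEM containing 10% FBS) following pintool addition of compound; emission at 590 nm with 540 nm excitation, referenced to Rose Bengal sodium.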

[6] = qHTS assay to test for compound auto fluorescence at 460 nm (blue) in HepG2 cell free culture (AID 720685)
How it was run: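 Compound (23 nL) or DMSO pinned into cell-free MEM with 10% FBS; blue fluorescence read at 405/460 nm excitation/emission, expressed as auto-fluorescence equivalency to triamterene.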

[7] = qHTS assay to test for compound auto fluorescence at 535 nm (green) in HepG2 cell free culture (AID 720686)
[8] = qHTS assay to test for compound auto fluorescence at 460 nm (blue) in HepG2 cells (AID 720687)
How it was run: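 Cells (2,000/well in MEM with 10% FBS) attached overnight at 37 C, then were exposed to compound or DMSO for 1 hr at 37 C, 5% CO2. Fluorescence read at Ex/Em 405/460 nm, expressed as triamterene-equivalent signal.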

[9] = biological target: Glucocorticoid receptor (Homo sapiens) (UniProt P04150); assay: qHTS assay to identify small molecule agonists of the glucocorticoid receptor (GR) signaling pathway (AID 720691; active = well fitted activation curve with a large enough effect in the signal ratio in the repeat runs, not every such curve was filed as active; the % refers to the signal ratio)
How it was run: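 GR-bla HeLa cells carrying a GRE-driven beta-lactamase reporter, exposed to compounds for 18 h at 37 C. Reporter activation read as fluorescence after 2 h with LiveBLAzer B/G FRET substrate at room temperature.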

[10] = biological target: Glucocorticoid receptor (Homo sapiens) (UniProt P04150); assay: qHTS assay to identify small molecule antagonists of the glucocorticoid receptor (GR) signaling pathway (AID 720692; active = well fitted inhibition curve with a large enough effect in the signal ratio in the repeat runs, not every such curve was filed as active; the % refers to the signal ratio)
How it was run: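 GR-bla HeLa cells carrying a GRE-driven beta-lactamase reporter received compound after 4 h plating, then dexamethasone (5 nM final). After 18 h at 37C, the FRET substrate was loaded for 2 h at room temperature and fluorescence read.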

Measured: Potency

Chain of Glucocorticoid receptor (Homo sapiens) (P04150 whole entry, looked up): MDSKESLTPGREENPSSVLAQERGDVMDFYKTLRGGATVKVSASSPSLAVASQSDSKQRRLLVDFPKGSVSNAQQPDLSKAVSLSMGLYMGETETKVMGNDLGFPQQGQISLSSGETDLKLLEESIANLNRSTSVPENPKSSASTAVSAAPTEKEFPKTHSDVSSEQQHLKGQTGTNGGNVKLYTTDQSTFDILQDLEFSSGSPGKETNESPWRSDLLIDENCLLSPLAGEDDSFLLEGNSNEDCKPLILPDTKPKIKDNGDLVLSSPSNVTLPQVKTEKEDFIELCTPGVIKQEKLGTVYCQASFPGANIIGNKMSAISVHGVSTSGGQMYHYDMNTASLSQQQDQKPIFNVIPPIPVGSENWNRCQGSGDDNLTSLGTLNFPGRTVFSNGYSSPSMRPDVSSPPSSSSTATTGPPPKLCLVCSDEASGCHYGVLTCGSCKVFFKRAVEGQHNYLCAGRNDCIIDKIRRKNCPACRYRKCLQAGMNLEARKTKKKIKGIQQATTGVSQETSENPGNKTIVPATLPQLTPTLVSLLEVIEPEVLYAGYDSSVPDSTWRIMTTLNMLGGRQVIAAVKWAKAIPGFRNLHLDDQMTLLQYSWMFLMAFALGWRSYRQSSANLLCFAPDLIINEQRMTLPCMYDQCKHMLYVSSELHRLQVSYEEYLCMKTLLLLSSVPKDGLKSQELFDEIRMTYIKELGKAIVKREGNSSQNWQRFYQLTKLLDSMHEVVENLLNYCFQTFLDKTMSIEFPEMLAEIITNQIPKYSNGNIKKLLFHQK

CC(C)COC(=O)c1ccccc1C(=O)OCC(C)C
inactive: all assays above

CCCCSP(=O)(SCCCC)SCCCC
not listed: [10]
inactive: all other assays above

CC(C)(C#N)N=NC(C)(C)C#N
not listed: [10]
inactive: all other assays above

N#Cc1cccnc1
not listed: [10]
inactive: all other assays above

O=C(O)c1nn(Cc2ccc(Cl)cc2Cl)c2ccccc12
not listed: [10]
inactive: all other assays above

OCCOCCO
not listed: [10]
inactive: all other assays above

C=CC(Cl)CCl (configuration not stated)
inactive: all assays above

CC(C)Nc1ccc(Nc2ccccc2)cc1
not listed: [10]
inactive: all other assays above

CCCCCCCCCC(CC)c1ccc(S(=O)(=O)O)cc1 (configuration not stated)
not listed: [10]
inactive: all other assays above

Cn1c(-c2ccccc2)cc(-c2ccccc2)[n+]1C
not listed: [10]
inactive: all other assays above

O=NN1CCOCC1
inactive: all assays above

CC(O)CN(CC(C)O)CC(C)O (configuration not stated)
not listed: [10]
inactive: all other assays above

CCCCCCCCCCCCCl
inactive: all assays above

c1ccc(C2CO2)cc1 (configuration not stated)
not listed: [10]
inactive: all other assays above

CCCCC(C#N)(Cn1cncn1)c1ccc(Cl)cc1 (configuration not stated)
not listed: [10]
inactive: all other assays above

CC(C)(c1ccc(OCC2CO2)cc1)c1ccc(OCC2CO2)cc1 (configuration not stated)
not listed: [10]
inactive: all other assays above

C[N+](C)(C)CC(=O)[O-]
not listed: [7] | [9] | [10]
inactive: all other assays above

O=C1CCCO1
not listed: [10]
inactive: all other assays above

COC(=O)Nc1nc2ccccc2[nH]1
not listed: [10]
inactive: all other assays above

COc1ccc(O)c(C(C)(C)C)c1
not listed: [7] | [10]
inactive: all other assays above

C=C(C)C#N
not listed: [7] | [9] | [10]
inactive: all other assays above

CC(C)=CC1C(C(=O)OCc2cccc(Oc3ccccc3)c2)C1(C)C (configuration not stated)
not listed: [7] | [10]
inactive: all other assays above

CC(C)Nc1nc(Cl)nc(NC(C)C)n1
not listed: [7] | [9] | [10]
inactive: all other assays above

CCCCOCCOC(C)=O
not listed: [7] | [10]
inactive: all other assays above

Clc1cccc(Cl)c1
not listed: [7] | [10]
inactive: all other assays above

CC[n+]1c(-c2ccccc2)c2cc(N)ccc2c2ccc(N)cc21
not listed: [7] | [9] | [10]
inactive: all other assays above

[Cl-].[Cl-].[Cl-].[Fe+3]
not listed: [7] | [9] | [10]
inactive: all other assays above

COc1ccc(CO)cc1
not listed: [7]
inactive: all other assays above
